Eleven molecules from PubChem BioAssay (NCATS) can be followed below.

The target in test [1] is Chromobox protein homolog 1 (Homo sapiens) (UniProt P83916). Description: qHTS Validation Assay for Inhibitors of HP1-beta Chromodomain Interactions with Methylated Histone Tails (AID 488953). Further: nearly all actives have a fitted effect of over 50% in size. Further: potency means the concentration at half of the fitted maximal effect. The essentials:
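50 nM HP1-beta + 50 nM biotin-H3(1-18)K9me3, PBS pH 7.4, 0.01% Tween-20, 30 min RT; compound added, 30 min RT; AlphaScreen beads 10 ug/mL final, 30 min dark; luminescence read.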
In general terms: In qHTS, concentration-response curves come from the screen itself.

Test [2] has as its target Methanococcus maripaludis chaperonin (MmCpn) (UniProt Q6LX38). Description: High-Throughput Screening for Modulators of Cytosolic Chaperonin Activity: MmCpn Primary Screen (AID 488978).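 Further: 50 nM MmCpn enzyme hydrolysing 30 µM ATP at 37 °C; 0% is about no effect.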 The essentials: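 Measures ATPase turnover of the M. maripaludis chaperonin (50 nM final) against 30 uM ATP over 10 min at 37C, with compound added 5 min beforehand at room temperature. ADP is quantified by HTRF immunodetection.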

The target in test [3] is D(1A) dopamine receptor (Homo sapiens) (UniProt P21728). In words: HTS Assay for Allosteric Agonists of the Human D1 Dopamine Receptor: Primary Screen for Agonists (AID 488981). Further: 0% is about no effect. The essentials: (§1)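 Tetracycline-induced HEK293 Trex D1 cells with forced coupling to calcium, loaded with no-wash calcium dye; kinetic fluorescence read 180 s after compound addition for agonism, then a further 180 s after an EC20 dopamine challenge for potentiation.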
Chain of D(1A) dopamine receptor (Homo sapiens) (P21728 whole entry, looked up): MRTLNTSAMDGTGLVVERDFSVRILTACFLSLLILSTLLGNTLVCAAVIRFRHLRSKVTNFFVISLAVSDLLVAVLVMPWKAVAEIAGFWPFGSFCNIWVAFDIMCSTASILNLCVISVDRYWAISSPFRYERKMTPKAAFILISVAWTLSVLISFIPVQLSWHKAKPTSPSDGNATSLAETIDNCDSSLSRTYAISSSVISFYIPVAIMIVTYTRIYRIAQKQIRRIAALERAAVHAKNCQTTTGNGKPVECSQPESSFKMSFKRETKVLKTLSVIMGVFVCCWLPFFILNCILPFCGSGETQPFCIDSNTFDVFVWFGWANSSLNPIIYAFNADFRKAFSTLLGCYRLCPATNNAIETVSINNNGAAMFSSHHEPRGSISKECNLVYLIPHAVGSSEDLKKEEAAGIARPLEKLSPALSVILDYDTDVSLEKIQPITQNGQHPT

Test [4] shares this target. In words: HTS Assay for Allosteric Agonists of the Human D1 Dopamine Receptor: Primary Screen for Potentiators (AID 488982). Further: 0% is about no effect. The essentials:
as §1

The target is the same in test [5]. Description: HTS Assay for Allosteric Agonists of the Human D1 Dopamine Receptor: Primary Screen for Antagonists (AID 488983).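 Further: calcium flux response to an EC80 dopamine challenge measured with no-wash dye; on the % scale 0 is the no-effect control and ±100 the full control effect; nearly all actives have a fitted effect of over 65% in size.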 The essentials:
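Cells are induced with tetracycline and incubated overnight at 30 C, then loaded with calcium dye for 30 to 90 minutes at room temperature. Compound addition is followed by a 180 s read, then an EC80 dopamine addition and another 180 s read.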

Test [6] can be described thus: Nrf2 qHTS screen for inhibitors: Validation (AID 493153; active means well fitted inhibition curve with a large enough effect in the main read-out, with a control signal flat, not every such curve was filed as active). The note with it: Potency: luciferase luminescence; viability change: measured here: cytotoxicity max response. The essentials: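 Luminescence from an ARE-firefly luciferase reporter in A549 cells gives Nrf2 inhibition; an earlier CellTiter-Fluor fluorescent read flags cytotoxicity. Cells in 5% FBS OPTI-MEM received compound dilution series for 18-24 h at 37°C.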

Test [7] can be described thus: qHTS for Inhibitors of Cell Surface uPA Generation: Validation Assay (AID 493164). Further: 0% is about no effect. The essentials: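 RAW 264.7 cells (4000/well) were plated overnight, then exposed for 18 h at 37 C, 5% CO2 to compounds in a 7-point 1:5 titration (2.45 nM–38.3 uM final). Intracellular ATP was read by ATP-Lite luminescence.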
The target in test [8] is Peptidyl-prolyl cis-trans isomerase NIMA-interacting 1 (Homo sapiens) (UniProt Q13526). Description: qHTS Validation Assay to Find Inhibitors of Pin1 (AID 504536; active means well fitted inhibition curve with a large enough effect in the polarisation, with a control signal flat, not every such curve was filed as active; the % refers to the polarisation;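 further: 0% = full Pin1 enzyme wells and -100% = no-enzyme wells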). The essentials: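 Fluorescence polarization competition: compounds (titration) displace HiFluor-488-labeled Pin1-1b peptide from Pin1 (0.3 uM final) in pH 7.5 HEPES buffer with DTT, 10 min at room temperature; %Activity normalized to no-enzyme wells, curves fitted.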
Chain of Peptidyl-prolyl cis-trans isomerase NIMA-interacting 1 (Homo sapiens) (Q13526 whole entry, looked up): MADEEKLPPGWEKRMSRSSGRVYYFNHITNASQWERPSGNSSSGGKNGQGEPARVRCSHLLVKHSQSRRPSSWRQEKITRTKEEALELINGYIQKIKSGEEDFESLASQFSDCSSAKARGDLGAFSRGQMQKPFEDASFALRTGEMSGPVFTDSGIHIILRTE

For test [9], the target named is Phosphoglycerate kinase, glycosomal (Trypanosoma brucei brucei) (UniProt P07378). Description: qHTS Validation Assay to Find Inhibitors of Phosphoglycerate Kinase (AID 504547).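 Further: control wells lack PGK and mark full inhibition.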 The essentials:
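PGK activity was coupled to GAPDH (100nM final), which generates the unstable substrate 1,3-bisphosphoglycerate in-well. Reactions ran 60 minutes at room temperature in 100mM TEA pH 7.6, 5mM MgCl2, 0.01% Tween-20, then Kinase-Glo Plus luminescence was read.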

Test [10] concerns the target phosphoglycerate mutase (Leishmania major) (UniProt Q4Q090). Description: qHTS Validation Assay to Find Inhibitors of Phosphoglycerate Mutase (AID 504548).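 Further: end-point luminescence from Kinase-GloPlus after the PGAM reaction; series mostly up to about 58 µM; on the % scale 0 is the no-effect control and ±100 the full control effect.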 The note with it: Potency: inhibition qHTS. The essentials:
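L. major PGAM (1.25nM final) was added to substrate buffer and pinned compound, incubated 45 minutes at room temperature, then Kinase-GloPlus added; luminescence read after 10 minutes. Buffer: 100 mM TEA pH 7.6, 5 mM MgCl2, 0.01% Tween-20.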

Test [11] deals with Ubiquitin carboxyl-terminal hydrolase 1 (Homo sapiens) (UniProt O94782). In words: Inhibitors of USP1/UAF1: Pilot qHTS (AID 504865).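 Further: rhodamine fluorescence freed from ubiquitin-rhodamine substrate followed over time; top concentration of the series differs between compounds; on the % scale 0 is the no-effect control and ±100 the full control effect; nearly all actives have a fitted effect of over 35% in size.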 The essentials: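 Kinetic fluorescence assay: 1nM USP1/UAF1, 15 min compound preincubation, then 150nM Ub-Rho; 480/540 nm.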
Test [12] in a line: qHTS for Inhibitors of ATXN expression: Validation of Cytotoxic Assay (AID 588349). Further: on the % scale 0 is the no-effect control and ±100 the full control effect. The essentials: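 Read-out: ATP-based luminescence (CellTiter Glo) reflecting viability of HEK293 cells after 72 hr incubation at 37 degrees C with a concentration series of each compound.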
Test [13] in a line: qHTS for Inhibitors of ATXN expression: Validation (AID 588378). Further: nearly all actives have a fitted effect of over 75% in size. Further: potency means the concentration at half of the fitted maximal effect. The essentials:
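Validation of ATXN2 expression inhibitors uses a cell-based luciferase fusion reporter in HEK293 cells, with 24 h compound exposure and paired viability (fluorescence) and reporter (luminescence) end-point reads.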

Test [14] addresses Thyrotropin receptor (Homo sapiens) (UniProt P16473). In words: qHTS Assay for Antagonists of the Thyroid Stimulating Hormone Receptor (AID 488980). Further: series mostly up to about 58 µM; 0% is about no effect. The essentials: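 Cells expressing human TSHR (HEK293) are dispensed in HBSS/HEPES containing 70 uM RO 20-1724, compound is added, then TSH at EC80 (4 nM final). Antibody in lysis buffer follows, 30 minutes at room temperature before HTRF detection.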

Test [15] in a line: Validation screen for small molecules that induce genotoxicity in human embryonic kidney (HEK293T) cells expressing luciferase-tagged ELG1 (AID 493106). Further: potency means the concentration at half of the fitted maximal effect. The essentials: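 Luminescence from an ELG1-luciferase fusion serves as the read-out, rising when genetic stress elevates ELG1 protein. HEK293T reporter cells (2,000 per well) received 23 nL compound, incubated 16 hr at 37 °C, then ONE-Glo for 30 min at room temperature.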

For test [16], the target named is Galactokinase (Homo sapiens) (UniProt P51570). In words: qHTS Validation Assay for Inhibitors of Human Galactokinase (GALK) (AID 493189). Further: 0% is about no effect. The essentials:
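Compounds were pin-transferred into ATP buffer, then GALK-galactose mix was added (final 5 nM enzyme, 100 uM galactose, 35 uM ATP). After 1 h at room temperature, remaining ATP was measured luminescently.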

Test [17] can be described thus: Validation screen for small molecules that induce DNA re-replication in SW480 colon adenocarcinoma cells (AID 504364). Further: 0% is about no effect. The essentials: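 250 cells/well; compound pinned in; 48 hr, 37 C, 5% CO2; Hoechst added, 40 min; nuclear fluorescence imaged, 405 ex / 500-530 em; re-replication scored as increase in high-intensity nuclei.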
The target of test [18] is ATPase family AAA domain-containing protein 5 (Homo sapiens) (UniProt Q96QE3). Description: Validation screen for small molecules that inhibit ELG1-dependent DNA repair in human embryonic kidney (HEK293T) cells expressing luciferase-tagged ELG1 (AID 493107).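 Further: cells co-treated with the DNA-damaging agent 5-fluorouridine alongside compound; series mostly up to about 46 µM; on the % scale 0 is the no-effect control and ±100 the full control effect; inhibitors lower the ELG1-luciferase luminescence signal; nearly all actives have a fitted effect of over 70% in size.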 The essentials:
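Luminescence from ONE-Glo, developed 30 min at room temperature, served as read-out of ELG1-luciferase levels. Beforehand, reporter HEK293T cells received 5-fluorouridine plus test compound for 16 hr at 37 °C.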

The target in test [19] is Thyrotropin-releasing hormone receptor (Homo sapiens) (UniProt P34981). Description: qHTS for Small Molecule Agonists and Allosteric Enhancers of Human TRH Receptor: Validation Screen for Agonists (AID 493127;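 active means calcium activation more than 3 SD above the typical response in the agonist read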;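 further: intracellular calcium rise by fluo-8 fluorescence before TRH EC20 addition; 0% is about no effect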). The note with it: TRH receptor agonist cell assay; at 2 µM; stronger effect = higher value. The essentials:
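Cells 2000/well, 10% FCS, 18 h 33.5C/5% CO2 → fluo-8 Ca dye, RT 30 min–1.5 h → FDSS baseline 10 × 1 s → compound added → 230 cycles (1 s/cycle) agonist mode. TRH controls.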

In test [20] the target is ATP-dependent 6-phosphofructokinase (Trypanosoma brucei brucei) (UniProt O15648). In words: qHTS Assay to Find Inhibitors of T. brucei phosphofructokinase: hit validation (AID 492961).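 Further: luminescence reports ADP formed as PFK phosphorylates fructose-6-phosphate with ATP; series mostly up to about 51 µM; on the % scale 0 is the no-effect control and ±100 the full control effect.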 The essentials: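 Compounds titrated; %activity normalized to 0x and 1x enzyme controls, curve-fitted. Readout: ADP-Glo luminescence after 45 min room-temperature reaction of 1.25 nM PFK, 0.1 mM ATP, 0.5 mM F6P, pH 8.0.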
Chain of ATP-dependent 6-phosphofructokinase (Trypanosoma brucei brucei) (O15648 whole entry, looked up): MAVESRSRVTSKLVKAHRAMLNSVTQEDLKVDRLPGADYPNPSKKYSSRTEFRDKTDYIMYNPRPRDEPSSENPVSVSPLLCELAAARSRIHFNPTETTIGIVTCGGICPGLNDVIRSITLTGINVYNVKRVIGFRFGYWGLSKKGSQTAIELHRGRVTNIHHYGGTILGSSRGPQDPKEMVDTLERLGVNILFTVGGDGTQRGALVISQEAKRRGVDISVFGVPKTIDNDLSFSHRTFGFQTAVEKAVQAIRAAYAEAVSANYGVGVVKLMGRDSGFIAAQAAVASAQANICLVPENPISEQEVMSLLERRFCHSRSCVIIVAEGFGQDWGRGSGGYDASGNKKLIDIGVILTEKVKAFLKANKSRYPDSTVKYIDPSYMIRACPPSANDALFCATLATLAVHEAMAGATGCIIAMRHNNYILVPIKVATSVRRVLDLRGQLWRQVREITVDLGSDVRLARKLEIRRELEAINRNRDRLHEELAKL

Results filed as inconclusive are left out. Calls of active or inactive are those of the source. Unless noted, the call rests on the fitted dose curve; in most records, active means well fitted curve in the direction sought with a large enough effect; inconclusive means small, poorly fitted or top-dose-only effect, or another doubt; inactive means no such curve, though single readings can be large; an effect the other way counts as inactive or inconclusive.

Chain of Phosphoglycerate kinase, glycosomal (Trypanosoma brucei brucei) (P07378 whole entry, looked up): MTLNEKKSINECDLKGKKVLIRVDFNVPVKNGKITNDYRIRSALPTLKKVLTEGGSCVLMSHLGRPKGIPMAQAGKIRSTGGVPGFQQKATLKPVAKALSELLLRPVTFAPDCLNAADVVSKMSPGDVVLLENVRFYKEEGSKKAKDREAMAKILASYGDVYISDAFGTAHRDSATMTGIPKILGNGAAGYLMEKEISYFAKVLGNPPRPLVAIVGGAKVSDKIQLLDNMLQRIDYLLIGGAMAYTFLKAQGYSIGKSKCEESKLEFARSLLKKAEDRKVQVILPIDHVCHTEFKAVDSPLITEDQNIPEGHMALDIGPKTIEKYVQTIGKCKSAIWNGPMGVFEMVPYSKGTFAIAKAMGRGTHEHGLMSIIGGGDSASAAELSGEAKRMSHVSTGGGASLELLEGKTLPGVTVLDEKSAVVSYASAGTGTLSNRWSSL
Chain of Methanococcus maripaludis chaperonin (MmCpn) (Q6LX38 1-543): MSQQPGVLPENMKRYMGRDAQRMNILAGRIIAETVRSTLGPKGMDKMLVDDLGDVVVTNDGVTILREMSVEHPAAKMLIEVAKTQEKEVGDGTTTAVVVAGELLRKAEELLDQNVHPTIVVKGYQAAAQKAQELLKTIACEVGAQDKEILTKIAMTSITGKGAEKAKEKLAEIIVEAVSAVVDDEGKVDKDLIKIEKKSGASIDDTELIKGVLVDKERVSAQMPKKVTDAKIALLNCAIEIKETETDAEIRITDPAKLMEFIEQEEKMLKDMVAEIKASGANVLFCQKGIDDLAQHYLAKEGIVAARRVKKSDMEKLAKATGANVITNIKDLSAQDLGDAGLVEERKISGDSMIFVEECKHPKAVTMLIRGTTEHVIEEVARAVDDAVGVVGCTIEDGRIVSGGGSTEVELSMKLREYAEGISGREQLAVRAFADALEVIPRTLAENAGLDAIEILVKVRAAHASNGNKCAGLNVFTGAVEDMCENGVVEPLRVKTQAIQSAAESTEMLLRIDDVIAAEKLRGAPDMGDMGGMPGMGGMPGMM
Chain of Chromobox protein homolog 1 (Homo sapiens) (P83916 whole entry, looked up): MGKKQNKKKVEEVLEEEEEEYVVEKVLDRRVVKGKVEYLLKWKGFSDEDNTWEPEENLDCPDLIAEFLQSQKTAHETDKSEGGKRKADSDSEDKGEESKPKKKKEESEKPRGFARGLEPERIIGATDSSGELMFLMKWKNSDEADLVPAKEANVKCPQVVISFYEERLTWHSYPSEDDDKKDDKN
Chain of Galactokinase (Homo sapiens) (P51570 whole entry, looked up): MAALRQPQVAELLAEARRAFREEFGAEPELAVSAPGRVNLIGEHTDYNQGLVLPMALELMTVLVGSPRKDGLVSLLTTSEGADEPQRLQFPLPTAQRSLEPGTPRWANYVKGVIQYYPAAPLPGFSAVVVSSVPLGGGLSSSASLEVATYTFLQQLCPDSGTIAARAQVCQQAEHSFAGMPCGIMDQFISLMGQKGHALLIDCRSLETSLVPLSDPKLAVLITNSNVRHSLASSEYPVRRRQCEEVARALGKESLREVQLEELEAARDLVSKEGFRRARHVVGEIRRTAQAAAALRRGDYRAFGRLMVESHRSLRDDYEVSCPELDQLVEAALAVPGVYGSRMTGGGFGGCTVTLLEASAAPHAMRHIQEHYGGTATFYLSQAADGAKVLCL
Chain of phosphoglycerate mutase (Leishmania major) (Q4Q090 1-553): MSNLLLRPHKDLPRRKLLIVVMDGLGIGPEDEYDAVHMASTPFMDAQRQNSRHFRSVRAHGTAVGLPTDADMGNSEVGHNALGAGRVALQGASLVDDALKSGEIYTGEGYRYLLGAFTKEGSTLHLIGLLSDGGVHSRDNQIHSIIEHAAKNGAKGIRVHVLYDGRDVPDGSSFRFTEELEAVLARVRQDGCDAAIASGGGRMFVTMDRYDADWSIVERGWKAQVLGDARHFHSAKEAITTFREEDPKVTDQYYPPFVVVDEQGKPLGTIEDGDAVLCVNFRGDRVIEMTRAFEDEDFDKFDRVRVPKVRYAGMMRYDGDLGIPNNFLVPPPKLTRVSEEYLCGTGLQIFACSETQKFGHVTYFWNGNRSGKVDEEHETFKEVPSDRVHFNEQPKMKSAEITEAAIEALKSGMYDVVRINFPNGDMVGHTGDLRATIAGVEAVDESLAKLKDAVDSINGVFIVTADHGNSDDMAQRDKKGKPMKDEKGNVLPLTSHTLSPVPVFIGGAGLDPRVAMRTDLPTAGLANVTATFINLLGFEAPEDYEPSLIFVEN
Chain of Thyrotropin receptor (Homo sapiens) (P16473 whole entry, looked up): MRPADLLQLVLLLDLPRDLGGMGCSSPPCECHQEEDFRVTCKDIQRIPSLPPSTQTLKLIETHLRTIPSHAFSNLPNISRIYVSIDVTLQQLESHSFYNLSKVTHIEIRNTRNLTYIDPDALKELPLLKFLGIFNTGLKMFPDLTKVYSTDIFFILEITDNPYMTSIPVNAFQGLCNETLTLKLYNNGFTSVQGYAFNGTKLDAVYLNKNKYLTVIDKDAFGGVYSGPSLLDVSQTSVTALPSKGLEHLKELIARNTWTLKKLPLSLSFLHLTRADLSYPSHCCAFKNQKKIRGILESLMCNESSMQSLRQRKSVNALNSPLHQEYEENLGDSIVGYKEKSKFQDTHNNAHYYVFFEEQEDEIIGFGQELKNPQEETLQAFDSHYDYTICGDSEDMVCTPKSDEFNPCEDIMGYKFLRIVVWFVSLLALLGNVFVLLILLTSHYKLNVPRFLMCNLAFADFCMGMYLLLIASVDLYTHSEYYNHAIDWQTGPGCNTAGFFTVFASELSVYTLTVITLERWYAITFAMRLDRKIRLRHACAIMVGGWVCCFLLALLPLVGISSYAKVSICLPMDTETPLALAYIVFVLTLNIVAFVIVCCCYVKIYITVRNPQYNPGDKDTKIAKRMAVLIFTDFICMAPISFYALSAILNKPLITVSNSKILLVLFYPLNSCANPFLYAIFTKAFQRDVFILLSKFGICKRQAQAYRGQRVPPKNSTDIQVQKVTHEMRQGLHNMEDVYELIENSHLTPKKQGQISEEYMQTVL
Chain of Thyrotropin-releasing hormone receptor (Homo sapiens) (P34981 whole entry, looked up): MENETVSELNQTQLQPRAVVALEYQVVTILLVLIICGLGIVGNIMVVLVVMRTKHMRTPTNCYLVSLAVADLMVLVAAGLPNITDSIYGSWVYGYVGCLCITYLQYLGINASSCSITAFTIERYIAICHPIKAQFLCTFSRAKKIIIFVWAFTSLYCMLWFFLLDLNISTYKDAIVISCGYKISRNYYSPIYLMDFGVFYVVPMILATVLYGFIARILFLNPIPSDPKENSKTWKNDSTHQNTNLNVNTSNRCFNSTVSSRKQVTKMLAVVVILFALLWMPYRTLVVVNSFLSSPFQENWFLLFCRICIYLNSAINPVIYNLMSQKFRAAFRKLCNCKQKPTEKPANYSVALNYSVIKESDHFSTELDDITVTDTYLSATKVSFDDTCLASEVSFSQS

On to `COc1cc2c(cc1OC)C1CC(=O)C(CC(C)C)CN1CC2` (stereo unspecified), for which the Potency entry in [1], in test [4], in test [5], in test [6], in test [9] and in [10] was “inactive” each time. Moreover, the Potency entry in [11] and in test [13] was “inactive” in each case. Moreover, the molecule was called inactive in [2], in test [3], in test [7], in [8] and in test [12]. Further, the viability change in test [6] is -5.87%.
In the case of `C[C@H](Cc1ccc(O)c(O)c1)[C@@H](C)Cc1ccc(O)c(O)c1`, the Potency in test [1] was 31.6 µM (active); in test [13], 22.4 µM (active). The outcome in [2], in [14], in [7] and in test [16] was inactive. Further, the Potency entry in test [5], in [15], in [17], in [9] and in test [10] was “inactive” each time.
For `Nc1nc(OCc2ccccc2)c2[nH]cnc2n1`, the Potency entry in test [1], in test [4], in [5], in test [6], in test [17] and in test [9] was “inactive” each time. For the same molecule, the Potency result in test [10], in test [11] and in [13] was “inactive” in each case. Also, the call in test [2], in test [14], in [3], in [18], in test [7] and in test [16] was inactive. Further, in test [8], the molecule was classed as inactive. The activation in [19] is -2.94% (inactive). The viability change in test [6] was determined as 10.1%.
For the molecule `Cc1cccc(C#Cc2ccccc2)n1`, the molecule was called inactive in test [2], in [14], in test [3], in [7], in test [16] and in test [8]. Besides, the molecule was called inactive in [12]. Further, the Potency result in test [4], in [5], in test [6], in test [17], in test [11] and in test [13] was “inactive” throughout. Further, the Potency in [15] is 8.2 µM (active). In [19], the activation was -5.31% (inactive). Also, the viability change in test [6] worked out at 2%.
As to `OC(CN1CCN(c2cccc(Cl)c2)CC1)C(c1ccccc1)c1ccccc1` (stereo unspecified), the molecule was classed as inactive in [2], in test [14], in test [3], in [18], in test [7] and in test [16]. Also, the molecule was classed as inactive in test [8] and in [12]. For the same molecule, the Potency result in test [4], in [5], in [15], in [6], in [9] and in [10] was “inactive” in each case. Further, the Potency entry in test [11] and in [13] was “inactive” throughout. Further, the activation in test [19] was 2.44% (inactive). Also, the viability change in [6] was found to be 1.98%.
`CS(=O)(=O)OCCCCOS(C)(=O)=O`: in test [20], the outcome was inactive. Moreover, the Potency result in test [11] is “inactive”.
In the case of `O=C1CCc2ccc(OCCCCN3CCN(c4cccc(Cl)c4Cl)CC3)cc2N1`, the outcome in [20] was inactive.
Take `CCCCCCCCCCCCCCCCCCCCCCO`: the Potency entry in [11] is “inactive”.
As for `C[C@H](Cn1cnc2c(N)ncnc21)OCP(=O)(O)O`, the outcome in test [20] was inactive. Moreover, the Potency result in [11] was “inactive”.
Turning to `S=c1nc[nH]c2nc[nH]c12`, the Potency result in test [11] is “inactive”.
In the case of `Oc1ccc(OCc2ccccc2)cc1`, in test [20], the outcome was inactive. Moreover, in test [11], the Potency result was “inactive”.
